Laboratory results reported in PubChem BioAssay.
Active and inactive are the calls of the source.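 How the source made its calls: active means inhibition over a set limit, the all-compound mean plus 3 SD, in both replicate runs; inconclusive means over that limit in just one replicate run; inactive means at or under that limit in both runs.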

Experiment: RAM pathway blockade in budding yeast – dse1pr::URA3 reporter, 5-FOA selection, pilot screen (AID 869);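 further: 0% = DMSO wells with no growth and 100% = 10 µM 1-NA-PP1 with full growth; RAM network block rescues cells from 5-FOA so hits raise OD615 growth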
Conditions: S. cerevisiae dse1pr::URA3 5-FOA growth, OD615, 2 d; at 10 µM; hits give high values; strain carries analog-sensitive mutant Cbk1 kinase

inhibition, inactive:
CCOc1ccc(N(CC(=O)Nc2ccc(C)c(C)c2)S(=O)(=O)c2c(C)noc2C)cc1 1.85%
CCCn1c(OC)nc2c1c(=O)n(C)c(=O)n2C 2.22%
COc1cc2[nH]c(=O)n(CCCCCC(=O)N3CCN(c4ccccn4)CC3)c(=O)c2cc1OC 1.7%
CCOc1ccc(N(CC(=O)NC2CCCCC2)S(=O)(=O)c2c(C)noc2C)cc1 3.15%
O=C(c1ccco1)N1CCN(C(=O)c2sccc2-c2ccccc2)CC1 2.49%
CCSC1=C(C#N)C(c2ccccc2OC)CC(=O)N1 (configuration not stated) 1.78%
CCOC(=O)Cn1nc(-c2ccc(Cl)cc2)cc1N 1.88%
CC(C(=O)N1CC2(C)CC1CC(C)(C)C2)N1C(=O)c2ccccc2C1=O (configuration not stated) 0.545%
COc1cccc(N(C(C)=O)c2nc(C)cc(C)c2C#N)c1 1.36%
COc1cccc(NC(=O)c2ccco2)c1 0.235%
Cc1ccc(Cn2c(CN3CCOCC3)nc3c2c(=O)n(C)c(=O)n3C)cc1 2.71%
CCOc1ccc(NC(=O)CSc2nccn2C)cc1 2.29%
Cc1nc2ccc(Br)cn2c1NC(C)(C)C 1.55%
COc1ccccc1C(=O)NCCc1nc2ccccc2n1C 2.54%
Cn1ccnc1SCC(=O)Nc1ccc2ccccc2c1 1.69%
c1nc(NCC2(N3CCOCC3)CCCCC2)c2ccsc2n1 1.14%
Cc1noc(C(=O)Nc2ccc3c(c2)OCO3)c1Cl 2.92%
